In PubChem BioAssay (NCI):
About 79,000 compounds went through this panel and 15% of them were active in at least one assay; those are over-represented in the sample as a whole. The source made the active and inactive calls. Cut-off read from the data, not from the text of the source: active = growth inhibition above about 70%; inactive = the rest.

Key:
[1] = NCI Yeast Anticancer Drug Screen. Data for the rad50 strain (AID 155);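 note: 0% = growth of vehicle-only cultures of the same strain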; details: S. cerevisiae rad50 strain growth inhibition, stronger effect = higher value
Summary of the method: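 Growth of the mutant yeast was measured after compound exposure and referenced to vehicle-treated cultures.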

[2] = NCI Yeast Anticancer Drug Screen. Data for the mec2-1 strain (AID 157); details: S. cerevisiae mec2-1 strain, stronger effect = higher value
Summary of the method: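 Test agents were screened against the mec2-1 yeast strain, with defined DNA repair or cell cycle alteration. Growth was scored as inhibition against vehicle-only controls.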

[3] = NCI Yeast Anticancer Drug Screen. Data for the sgs1 mgt1 strain (AID 161);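 note: 0% = growth of cultures given vehicle only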; details: S. cerevisiae sgs1 mgt1 strain, stronger effect = higher value
Summary of the method: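 Genetically altered yeast, compound exposure, growth inhibition relative to vehicle.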

[4] = NCI Yeast Anticancer Drug Screen. Data for the cln2 rad14 strain (AID 165);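 note: 0% = growth equal to vehicle treated cultures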; details: S. cerevisiae cln2 rad14 strain, stronger effect = higher value
Summary of the method: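 Growth of compound-exposed yeast (cln2 rad14 genotype) measured and expressed as inhibition relative to vehicle.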

[5] = NCI Yeast Anticancer Drug Screen. Data for the bub3 strain (AID 167); details: S. cerevisiae bub3 mutant strain, stronger effect = higher value
Summary of the method: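 Whole-cell yeast assay. The mutant strain was incubated with compounds, and growth inhibition was determined by comparison with vehicle-treated cells.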

[6] = NCI Yeast Anticancer Drug Screen. Data for the mlh1 rad18 strain (AID 175); details: S. cerevisiae mlh1 rad18 strain growth inhibition, stronger effect = higher value
Summary of the method: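 In this whole-cell yeast screen, a strain with altered DNA damage repair is challenged with compound, and its growth is measured against matched vehicle-treated controls.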

[7] = at 5.0 µM (retest, dose inferred, filed as 0.5)
[8] = at 50.0 µM (retest, dose inferred, filed as 5.0)

Measured: growth inhibition

O=C([O-])c1ccc([I+]c2ccccc2)cc1
inactive: [1]; [7] 9% | [1]; [8] 65% | [1]; at 50.0 µM 57% | [2]; [7] 8% | [2]; at 50.0 µM 41.8% | [3]; [7] 18% | [3]; [8] 67% | [3]; at 50.0 µM 48.1% | [4]; [7] 1% | [4]; [8] 47% | [4]; at 50.0 µM 65.7% | [5]; [7] 12% | [5]; at 50.0 µM 47% | [6]; [7] 10%
active: [2]; [8] 72% | [5]; [8] 79% | [6]; [8] 80% | [6]; at 50.0 µM 80.9%

Cc1ccc(/C=C2\CCCc3ccccc3C2=O)cc1
inactive: [1]; [7] 0% | [1]; [8] 7% | [1]; at 50.0 µM 51.3% | [2]; [7] 7% | [2]; [8] 23% | [2]; at 50.0 µM 7.9% | [3]; [7] 8% | [3]; [8] 33% | [3]; at 50.0 µM 55.8% | [4]; [7] -11% | [4]; [8] -11% | [4]; at 50.0 µM 11.3% | [5]; [7] 59% | [6]; [7] 7% | [6]; [8] 23% | [6]; at 50.0 µM 55.1%
active: [5]; [8] 81% | [5]; at 50.0 µM 72.3%

CCOC(=S)SCc1nc2ccccc2[nH]1
inactive: [1]; [7] 9% | [1]; [8] 51% | [2]; [7] 3% | [3]; [7] 7% | [3]; [8] 15% | [4]; [7] 10% | [4]; at 50.0 µM 69% | [5]; [7] 5% | [6]; [7] 3%
active: [1]; at 50.0 µM 87% | [2]; [8] 96% | [2]; at 50.0 µM 80.7% | [3]; at 50.0 µM 82.6% | [4]; [8] 83% | [5]; [8] 86% | [5]; at 50.0 µM 76.8% | [6]; [8] 93% | [6]; at 50.0 µM 89.2%

COC(=O)C(C#N)=C(SC)SC
inactive: [1]; [7] 7% | [2]; [7] 4% | [3]; [7] 17% | [4]; [7] -3% | [5]; [7] 1% | [6]; [7] 41%
active: [1]; [8] 99% | [1]; at 50.0 µM 99.3% | [2]; [8] 99% | [2]; at 50.0 µM 98.2% | [3]; [8] 99% | [3]; at 50.0 µM 99.5% | [4]; [8] 98% | [4]; at 50.0 µM 95.2% | [5]; [8] 99% | [5]; at 50.0 µM 98.9% | [6]; [8] 99% | [6]; at 50.0 µM 99.1%

CCCCNC(C)(C)COC(=O)/C=C/c1ccc(OCCCC)cc1
inactive: [1]; [7] 6% | [2]; [7] -2% | [2]; [8] 47% | [2]; at 50.0 µM 56.2% | [3]; [7] 3% | [4]; [7] 3% | [5]; [7] 4% | [6]; [7] 0%
active: [1]; [8] 79% | [1]; at 50.0 µM 89.2% | [3]; [8] 86% | [3]; at 50.0 µM 75.8% | [4]; [8] 79% | [4]; at 50.0 µM 80% | [5]; [8] 75% | [5]; at 50.0 µM 86.6% | [6]; [8] 81% | [6]; at 50.0 µM 89.2%

O=C(O/N=C1/CCC/C1=C\c1ccccc1)c1ccccc1
inactive: [1]; [7] 33% | [2]; [7] 46% | [4]; [7] 25% | [5]; [7] 15% | [6]; [7] 57%
active: [1]; [8] 97% | [1]; at 50.0 µM 96.5% | [2]; [8] 99% | [2]; at 50.0 µM 98.2% | [3]; [7] 78% | [3]; [8] 99% | [3]; at 50.0 µM 98.8% | [4]; [8] 98% | [4]; at 50.0 µM 97% | [5]; [8] 99% | [5]; at 50.0 µM 96.3% | [6]; [8] 98% | [6]; at 50.0 µM 98.3%

CC1=NC(C)=C(/C(C)=N/NC(=O)c2ccccc2O)C(C)/C1=C(/C)NNC(=O)c1ccccc1O (configuration not stated)
active: [1]; at 50.0 µM 74.7% | [2]; at 50.0 µM 75% | [3]; at 50.0 µM 81.1% | [5]; at 50.0 µM 82.8% | [6]; at 50.0 µM 80%
inactive: [1]; [7] 16% | [1]; [8] 16% | [2]; [7] 12% | [2]; [8] 12% | [3]; [7] -1% | [3]; [8] -1% | [4]; [7] -2% | [4]; [8] -2% | [4]; at 50.0 µM 62% | [5]; [7] -3% | [5]; [8] -3% | [6]; [7] 2% | [6]; [8] 2%

COc1ccc(N=N/N=c2\sc3cc(OC)ccc3n2C)cc1
inactive: [1]; [7] 7% | [1]; at 50.0 µM 29.4% | [2]; [7] 3% | [2]; [8] 46% | [2]; at 50.0 µM 5.1% | [3]; [7] -2% | [3]; [8] 22% | [3]; at 50.0 µM 11.9% | [4]; [7] -2% | [4]; [8] 63% | [4]; at 50.0 µM 24.5% | [5]; [7] -5% | [5]; [8] 36% | [5]; at 50.0 µM -3.4% | [6]; [7] -6% | [6]; at 50.0 µM 46.8%
active: [1]; [8] 80% | [6]; [8] 71%

COc1ccc2c(c1)CCc1c-2ccc(C)c1CCC(=O)O
inactive: [1]; [7] 5% | [2]; [7] 21% | [2]; at 50.0 µM 63.8% | [3]; [7] 19% | [3]; at 50.0 µM 63.9% | [4]; [7] -3% | [5]; [7] 10% | [5]; at 50.0 µM 60.2% | [6]; [7] 22%
active: [1]; [8] 99% | [1]; at 50.0 µM 72.2% | [2]; [8] 100% | [3]; [8] 99% | [4]; [8] 99% | [4]; at 50.0 µM 74.2% | [5]; [8] 99% | [6]; [8] 100% | [6]; at 50.0 µM 90%
